# According to PubChem BioAssay (Tox21):
# Inconclusive results are not listed. Values without a mark were called inactive. Active and inactive are the calls of the source. Calls come from the whole dose curve; as a rule, active = well fitted cell-killing curve with a large enough effect in the repeat runs; inconclusive = weak or mixed curves, or effect the other way; inactive = no such curve, though single readings can be large or run the other way.
# Test: qHTS assay to identify small molecule antagonists of the vitamin D receptor (VDR) signaling pathway - cell viability counter screen (AID 743225); note: nearly all actives have a fitted effect of over 50% in size
# Conditions: VDR-bla HEK293T viability, CellTiter-Glo luminescence, 16 h; series mostly up to 61 µM
# Text: U.S. Tox21 Program National Center for Advancing Translational Sciences [NCATS] NIH Chemical Genomics Center [NCGC] U.S. Environmental Protection Agency [EPA] National Institutes of Environmental Health Sciences [NIEHS] National Toxicology Program [NTP] U.S. Food and Drug Administration [FDA] Tox21 Assay Overview: The vitamin D receptor (VDR), a member of nuclear hormone receptor superfamily, plays a critical role in calcium homeostasis and bone metabolism. It is also involved in cell differentiation and growth, and thrombogenicity. To identify the compounds that inhibit VDR signaling, the VDR-UAS-bla HEK 293T cell line (Invitrogen, Carlsbad, CA, USA) containing a beta-lactamase reporter gene under the control of an upstream activator sequence (UAS) was used to screen the Tox21 10K compound library. The cytotoxicity of the Tox21 compound library against the VDR-bla cell line was tested in parallel by measuring the cell viability using CellTiter-Glo assay (Promega, Madison, WI) in the same wells.
# Tox21 Assay Protocol Summary: VDR-bla cells were dispensed at 2,000 cells/5 uL of assay medium per well into black wall/clear-bottom 1536-well plates using a Multidrop Combi (Thermo Fisher Scientific, Waltham, MA) dispenser. After the assay plates were incubated at a 37C and 5% CO2 for 4 h, 23 nL of compounds dissolved in DMSO, positive controls or DMSO only was transferred to the assay plate by a Pintool station (Kalypsys, San Diego, CA), followed by addition of 1 uL of 1-alpha, 25-Dihydroxy Vitamin D3 (3 nM, final concentration in the wells) using a Bioraptr Flying Reagent Dispenser (FRD) workstation (Beckman Coulter, Indianapolis, IN). The plates were incubated at 37C and 5% CO2 for 16 h, and then 1 uL of LiveBLAzerTM B/G FRET substrate was added using a Bioraptr FRD. The plates were incubated at room temperature for 2 h and fluorescence intensity was measured by an Envision plate reader (PerkinElmer, Shelton, CT). For cell viability readout that measures cytotoxicity, 3 ul/well of CellTiter-Glo reagent was added into the assay plates using a Bioraptr FRD. After 30 min incubation at room temperature, the luminescence intensity in the plates was measured using a ViewLux plate reader (PerkinElmer).
# % is set by controls: 0 for no effect and ±100 for the full control effect.
SMILES,outcome,"viability change, negative = cytotoxic"
CCCCCCCCCCCCC1CO1 (stereo not given),inactive,–
CN[C@@H]1[C@H](O)[C@H](NC)[C@H]2O[C@@]3(O)C(=O)C[C@@H](C)O[C@H]3O[C@@H]2[C@H]1O,inactive,–
CC(=O)OCCCc1ccccc1,inactive,–
CC1(N)CCC(C(C)(C)N)CC1 (stereo not given),inactive,–
COC(/C=C(\C)CCC=C(C)C)OC,inactive,–
CC(C)CCC(=O)CCC(C)C,inactive,–
CCCC(C)CC (stereo not given),inactive,–
CCN(Cc1cccc(S(=O)(=O)O)c1)c1ccccc1,inactive,–
CC(C)c1ccccc1O,inactive,–
Cc1cc(C)cc([N+](=O)[O-])c1,inactive,–
CC(C)SCc1ccco1,inactive,–
O=S(=O)(O)CCO,inactive,–
CCCCCCCCOC(C)=O,inactive,–
Cc1ccccc1C(=O)N1CC/C(=N\OS(=O)(=O)O)c2ccc(Cl)cc21,inactive,–
CCCCOC(=O)C(C)OC(=O)CCC (stereo not given),inactive,–
C=CCOc1c(Br)cc(Br)cc1Br,inactive,–
CCN(CCO)c1cccc(C)c1,inactive,–
CC1CCC(C(C)(C)S)C(=O)C1 (stereo not given),inactive,–
CO/N=C(/C(=O)N[C@@H]1C(=O)N2C(C(=O)O)=C(Cn3nnc(C)n3)CS[C@H]12)c1csc(N)n1,inactive,–
CCCCCC1Nc2cc(C(F)(F)F)c(S(N)(=O)=O)cc2S(=O)(=O)N1 (stereo not given),inactive,–

SMILES,outcome,"viability change, negative = cytotoxic"
Cc1nc2ccccc2c(=O)o1,inactive,–
COc1ccc(/C=N/NC(=O)c2ccncc2)cc1OC,inactive,–
CC(C)C(=O)Nc1cccc(C(F)(F)F)c1,inactive,–
COc1cc([N+](=O)[O-])ccc1N,inactive,–
C=CCOCC(O)CCl (stereo not given),inactive,–
CC(C)(C)c1ccc(C=O)cc1,inactive,–
CN(C)CCOCCN(C)CCO,inactive,–
CO[Si](CCCS)(OC)OC,inactive,–
Nc1ccc(/C=C/c2ccc(N)cc2S(=O)(=O)O)c(S(=O)(=O)O)c1,–,9.91% [at 0.628 µM]
C=C(C)C(=O)OCCCCCCOC(=O)C(=C)C,inactive,–
O=S(=O)(O)SSS(=O)(=O)O,inactive,–
CN=C(NC#N)NCCSCc1csc(N=C(N)N)n1,inactive,–
CCCCC[Si](OCC)(OCC)OCC,inactive,–
Cc1ccccc1N1CCN(CCc2nnc3n2CCCC3)CC1,inactive,–
CCOc1ccc(NC(=O)OC(C)C)cc1OCC,inactive,–
CC(C)CCCC(C)CC=O (stereo not given),inactive,–
CC(=O)/C=C/c1ccco1,inactive,–
C=C(C)C(=O)OC,inactive,–
O=C(O)Cc1cccc(-c2cc(CCCCCCc3ccc(O[C@H]4O[C@H](CO)[C@@H](O)[C@H](O)[C@@H]4O)c(-c4cccc(CC(=O)O)c4)c3)ccc2O[C@H]2O[C@H](CO)[C@@H](O)[C@H](O)[C@@H]2O)c1,–,5.12% [at 0.628 µM]
CCOC(=O)CCCCCCCCC(=O)OCC,inactive,–
